Results: PubChem BioAssay (NCI)
About 79,000 compounds went through this panel and 15% of them were active in at least one assay; those are over-represented in the sample as a whole. Unmarked numbers belong to inactive results. Calls of active or inactive are those of the source. No stated cut-off is given here; in the data, active means growth inhibition above about 70%; inactive means the rest.

Columns and labels:
[1] = NCI Yeast Anticancer Drug Screen. Data for the wt1 strain (AID 149);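 further: 0% = growth of vehicle-treated wt1 cultures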; conditions: S. cerevisiae wt1 strain (SPY 50644) growth inhibition, active compounds read high
How it was run: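 Readout: yeast growth inhibition, normalised to vehicle controls, in the wt1 strain exposed to test compounds.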

[2] = NCI Yeast Anticancer Drug Screen. Data for the rad50EPP+ strain (AID 151);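 further: 0% = growth of vehicle-treated control cultures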; conditions: S. cerevisiae rad50 mutant strain, active compounds read high
How it was run: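 Yeast strain carrying rad50 alteration (rad50EPP+) exposed to compounds; growth inhibition measured relative to vehicle-treated controls.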

[3] = NCI Yeast Anticancer Drug Screen. Data for the mgt1 strain (AID 153); conditions: S. cerevisiae mgt1 mutant growth inhibition, active compounds read high
How it was run: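 Yeast mgt1 strain (DNA repair/cell-cycle alteration panel) exposed to compounds; growth inhibition measured relative to vehicle-treated controls.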

[4] = NCI Yeast Anticancer Drug Screen. Data for the rad50 strain (AID 155);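 further: 0% = growth of vehicle-only cultures of the same strain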; conditions: S. cerevisiae rad50 strain growth inhibition, active compounds read high
How it was run: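 Compounds were tested on a yeast strain with an engineered DNA damage repair alteration; the reported value is growth inhibition normalised to vehicle treatment.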

[5] = NCI Yeast Anticancer Drug Screen. Data for the mec2-1 strain (AID 157); conditions: S. cerevisiae mec2-1 strain, active compounds read high
How it was run: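 mec2-1 yeast strain, carrying an alteration in DNA damage repair or cell cycle control, was exposed to compounds; growth inhibition was measured relative to vehicle-treated controls.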

[6] = NCI Yeast Anticancer Drug Screen. Data for the rad14 strain (AID 159);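 further: 0% = growth of vehicle-treated control cultures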; conditions: S. cerevisiae rad14 strain growth inhibition, active compounds read high
How it was run: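 Compound-treated yeast with a defined DNA-repair lesion; growth inhibition normalised to vehicle-treated cultures.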

[7] = NCI Yeast Anticancer Drug Screen. Data for the sgs1 mgt1 strain (AID 161);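 further: 0% = growth of cultures given vehicle only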; conditions: S. cerevisiae sgs1 mgt1 strain, active compounds read high
How it was run: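 Growth of a repair-deficient yeast mutant was monitored after compound treatment and expressed as inhibition relative to vehicle-treated cultures.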

[8] = NCI Yeast Anticancer Drug Screen. Data for the CLN2oe strain (AID 163);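 further: 0% = growth of vehicle-only control cultures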; conditions: S. cerevisiae CLN2oe strain, active compounds read high
How it was run: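 Yeast cells carrying a defined cell-cycle control alteration were exposed to test compounds. Growth inhibition was scored against vehicle-treated control cultures.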

[9] = NCI Yeast Anticancer Drug Screen. Data for the cln2 rad14 strain (AID 165);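 further: 0% = growth equal to vehicle treated cultures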; conditions: S. cerevisiae cln2 rad14 strain, active compounds read high
How it was run: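 Yeast carrying cln2 and rad14 alterations (cell cycle control and DNA damage repair) were exposed to compounds. Growth inhibition was measured against vehicle-treated controls.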

[10] = NCI Yeast Anticancer Drug Screen. Data for the bub3 strain (AID 167); conditions: S. cerevisiae bub3 mutant strain, active compounds read high
How it was run: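 Growth of a checkpoint-deficient yeast mutant is measured after compound exposure. Values represent inhibition relative to vehicle.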

[11] = NCI Yeast Anticancer Drug Screen. Data for the wt2 strain (AID 169);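 further: 0% = growth of vehicle-treated yeast cultures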; conditions: S. cerevisiae wt2 strain growth inhibition, active compounds read high
How it was run: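 Yeast cells were exposed to test compounds, and growth inhibition was measured relative to vehicle-treated controls.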

[12] = NCI Yeast Anticancer Drug Screen. Data for the mlh1 strain (AID 171);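 further: 0% = growth of vehicle-treated control cultures of the same strain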; conditions: S. cerevisiae mlh1 strain growth inhibition, active compounds read high
How it was run: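 Yeast carrying a defined genetic alteration in DNA damage repair or cell cycle control were exposed to test compounds. Growth inhibition was measured relative to vehicle-treated controls.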

[13] = NCI Yeast Anticancer Drug Screen. Data for the sgs1 strain (AID 173);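 further: 0% = growth of vehicle-only control cultures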; conditions: S. cerevisiae sgs1 mutant, active compounds read high
How it was run: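 Yeast mutant strains carrying defined defects in DNA damage repair or cell cycle control were exposed to test compounds. Growth inhibition was scored against vehicle-treated controls.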

[14] = NCI Yeast Anticancer Drug Screen. Data for the mlh1 rad18 strain (AID 175); conditions: S. cerevisiae mlh1 rad18 strain growth inhibition, active compounds read high
How it was run: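 Growth inhibition of the yeast strain was measured after compound exposure and expressed relative to vehicle-treated controls. The strain carries defined defects in DNA damage repair.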

[15] = NCI Yeast Anticancer Drug Screen. Data for the rad18 strain (AID 177); conditions: S. cerevisiae rad18 mutant growth inhibition, active compounds read high
How it was run: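 Yeast carrying a defined DNA damage repair alteration were exposed to compounds. Growth inhibition was expressed relative to vehicle-treated controls.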

[16] = at 5.0 µM (retest, dose inferred, filed as 0.5)
[17] = at 50.0 µM (retest, dose inferred, filed as 5.0)

Structure (SMILES): O=C(CCCN1CCC2(CC1)OC(=O)N(c1ccccc1)C2=O)c1ccccc1
- growth inhibition ([1]; at 1.2 µM): 43%
- growth inhibition ([1]; at 3.7 µM): 45%
- growth inhibition ([1]; at 11.0 µM): 53%
- growth inhibition ([1]; at 33.0 µM): 52%
- growth inhibition ([1]; at 100.0 µM): 63%
- growth inhibition ([2]; at 1.2 µM): 44%
- growth inhibition ([2]; at 3.7 µM): 29%
- growth inhibition ([2]; at 11.0 µM): 33%
- growth inhibition ([2]; at 33.0 µM): 26%
- growth inhibition ([2]; at 100.0 µM): 26%
- growth inhibition ([3]; at 1.2 µM): 29%
- growth inhibition ([3]; at 3.7 µM): 44%
- growth inhibition ([3]; at 11.0 µM): 56%
- growth inhibition ([3]; at 33.0 µM): 65%
- growth inhibition ([3]; at 100.0 µM): 74% (active)
- growth inhibition ([4]; at 1.2 µM): 31%
- growth inhibition ([4]; at 3.7 µM): 50%
- growth inhibition [4, 16]: 31%
- growth inhibition ([4]; at 11.0 µM): 60%
- growth inhibition ([4]; at 33.0 µM): 65%
- growth inhibition [4, 17]: 64%
- growth inhibition ([4]; at 50.0 µM): 83.9% (active)
- growth inhibition ([4]; at 100.0 µM): 67%
- growth inhibition ([5]; at 1.2 µM): 44%
- growth inhibition ([5]; at 3.7 µM): 45%
- growth inhibition [5, 16]: 37%
- growth inhibition ([5]; at 11.0 µM): 60%
- growth inhibition ([5]; at 33.0 µM): 61%
- growth inhibition [5, 17]: 60%
- growth inhibition ([5]; at 50.0 µM): 47.2%
- growth inhibition ([5]; at 100.0 µM): 59%
- growth inhibition ([6]; at 1.2 µM): 53%
- growth inhibition ([6]; at 3.7 µM): 63%
- growth inhibition ([6]; at 11.0 µM): 74% (active)
- growth inhibition ([6]; at 33.0 µM): 79% (active)
- growth inhibition ([6]; at 100.0 µM): 90% (active)
- growth inhibition [7, 16]: 48%
- growth inhibition [7, 17]: 69%
- growth inhibition ([7]; at 50.0 µM): 85.9% (active)
- growth inhibition ([8]; at 1.2 µM): 45%
- growth inhibition ([8]; at 3.7 µM): 63%
- growth inhibition ([8]; at 11.0 µM): 72% (active)
- growth inhibition ([8]; at 33.0 µM): 71% (active)
- growth inhibition ([8]; at 100.0 µM): 76% (active)
- growth inhibition [9, 16]: 64%
- growth inhibition [9, 17]: 85% (active)
- growth inhibition ([9]; at 50.0 µM): 65%
- growth inhibition ([10]; at 1.2 µM): 20%
- growth inhibition ([10]; at 3.7 µM): 29%
- growth inhibition [10, 16]: 53%
- growth inhibition ([10]; at 11.0 µM): 35%
- growth inhibition ([10]; at 33.0 µM): 38%
- growth inhibition [10, 17]: 67%
- growth inhibition ([10]; at 50.0 µM): 79.4% (active)
- growth inhibition ([10]; at 100.0 µM): 50%
- growth inhibition ([11]; at 1.2 µM): 7%
- growth inhibition ([11]; at 3.7 µM): 24%
- growth inhibition ([11]; at 11.0 µM): 32%
- growth inhibition ([11]; at 33.0 µM): 38%
- growth inhibition ([11]; at 100.0 µM): 40%
- growth inhibition ([12]; at 1.2 µM): 35%
- growth inhibition ([12]; at 3.7 µM): 66%
- growth inhibition ([12]; at 11.0 µM): 71% (active)
- growth inhibition ([12]; at 33.0 µM): 70% (active)
- growth inhibition ([12]; at 100.0 µM): 73% (active)
- growth inhibition ([13]; at 1.2 µM): 53%
- growth inhibition ([13]; at 3.7 µM): 67%
- growth inhibition ([13]; at 11.0 µM): 71% (active)
- growth inhibition ([13]; at 33.0 µM): 72% (active)
- growth inhibition ([13]; at 100.0 µM): 75% (active)
- growth inhibition [14, 16]: 23%
- growth inhibition [14, 17]: 78% (active)
- growth inhibition ([14]; at 50.0 µM): 72.9% (active)
- growth inhibition ([15]; at 1.2 µM): 63%
- growth inhibition ([15]; at 3.7 µM): 70% (active)
- growth inhibition ([15]; at 11.0 µM): 78% (active)
- growth inhibition ([15]; at 33.0 µM): 80% (active)
- growth inhibition ([15]; at 100.0 µM): 77% (active)
